Here are results for 5 compounds from the supplement of paper PMC9794691.

Assay in all cases: area under confluence curve of osimertinib + compound combination regimen (DTP regrowth); compare to osimertinib-only DTP control AUC of the same experiment (AUC (confluence x time, arbitrary))
One assay deals with H1975. An outline of the steps: (§1)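 The area under the IncuCyte confluence–time curve, calculated in Prism and taken as the median of triplicates where available, is the value reported. It was measured in EGFR-mutant NSCLC lines that received the EGFR inhibitor either alone, followed by a test compound, or together with a fixed-dose test compound until the persister stage (10–21 days) and then drug-free medium. Medium was refreshed every 3–4 days until the inhibitor-only wells were confluent again.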

The next assay concerns HCC2279. The essentials:
as §1

Another assay concerns HCC2935. An outline of the steps:
as §1

The test system of a further assay is HCC4006. An outline of the steps: as §1
The next assay concerns HCC827. The essentials:
as §1

For another assay, the system named is II-18. An outline of the steps: as §1
A further assay relates to PC9. The essentials: as §1

Take `CN(C)CCCOc1ccc(-c2ccc3ncc4c(c3c2)n(C2CCOCC2)c(=O)n4C)cn1` + C=CC(=O)Nc1cc(Nc2nccc(-c3cn(C)c4ccccc34)n2)c(OC)cc1N(C)CCN(C)C [osimertinib]: the “area under confluence curve” value in the assay with H1975 (test compound dose 300 nM, dosing schedule: sequential, osimertinib-only DTP control AUC in same experiment: 19301, DMSO control AUC in same experiment: 26223) turned out to be 3330; in the assay on H1975 (test compound dose 300 nM, dosing schedule: upfront, osimertinib-only DTP control AUC in same experiment: 23997, DMSO control AUC in same experiment: 26223), 18100; in the assay on HCC2279 (test compound dose 300 nM, dosing schedule: sequential, osimertinib-only DTP control AUC in same experiment: 26096, DMSO control AUC in same experiment: 14404) it was 24700; with HCC2279 (test compound dose 300 nM, dosing schedule: upfront, osimertinib-only DTP control AUC in same experiment: 33120, DMSO control AUC in same experiment: 14404) it was 33900; in the assay with HCC2935 (test compound dose 300 nM, dosing schedule: sequential, osimertinib-only DTP control AUC in same experiment: 22314, DMSO control AUC in same experiment: 19215), 22300; in the assay with HCC2935 (test compound dose 300 nM, dosing schedule: upfront, osimertinib-only DTP control AUC in same experiment: 29846, DMSO control AUC in same experiment: 19215), 30600. Further, the “area under confluence curve” value came out at 12000 with HCC4006 (test compound dose 300 nM, dosing schedule: sequential, osimertinib-only DTP control AUC in same experiment: 12791, DMSO control AUC in same experiment: 18415); 16000 in the assay with HCC4006 (test compound dose 300 nM, dosing schedule: upfront, osimertinib-only DTP control AUC in same experiment: 17269, DMSO control AUC in same experiment: 18415); 12300 in the assay with HCC827 (test compound dose 300 nM, dosing schedule: sequential, osimertinib-only DTP control AUC in same experiment: 15330, DMSO control AUC in same experiment: 21320); 17400 in the assay on HCC827 (test compound dose 300 nM, dosing schedule: upfront, osimertinib-only DTP control AUC in same experiment: 20798, DMSO control AUC in same experiment: 21320); 9720 in the assay on II-18 (test compound dose 300 nM, dosing schedule: sequential, osimertinib-only DTP control AUC in same experiment: 8624, DMSO control AUC in same experiment: 11834); 10600 with II-18 (test compound dose 300 nM, dosing schedule: upfront, osimertinib-only DTP control AUC in same experiment: 10856, DMSO control AUC in same experiment: 11834).
As for `COc1cc2nc(C)nc(N[C@H](C)c3cc(N)cc(C(F)(F)F)c3)c2cc1O[C@H]1CCOC1` + C=CC(=O)Nc1cc(Nc2nccc(-c3cn(C)c4ccccc34)n2)c(OC)cc1N(C)CCN(C)C [osimertinib], the “area under confluence curve” value in the assay on PC9 (test compound dose 1000 nM, dosing schedule: sequential, osimertinib-only DTP control AUC in same experiment: 15163, DMSO control AUC in same experiment: 28684) was found to be 11600; with PC9 (test compound dose 1000 nM, dosing schedule: upfront, osimertinib-only DTP control AUC in same experiment: 21337, DMSO control AUC in same experiment: 28684) it was 11000.
For `Nc1ccc(/C=C/C(=O)NCc2cc3cc(-c4ccc(C(=O)N5CCC(F)(F)CC5)cc4)cc(-c4ccc(F)cc4)c3o2)cn1` + C=CC(=O)Nc1cc(Nc2nccc(-c3cn(C)c4ccccc34)n2)c(OC)cc1N(C)CCN(C)C [osimertinib], the “area under confluence curve” value in the assay on PC9 (test compound dose 100 nM, dosing schedule: sequential, osimertinib-only DTP control AUC in same experiment: 14258, DMSO control AUC in same experiment: 21913) came out at 6800; in the assay on PC9 (test compound dose 100 nM, dosing schedule: upfront, osimertinib-only DTP control AUC in same experiment: 21499, DMSO control AUC in same experiment: 21913) it was 12200.
As for `C[C@@H](Oc1cc(-c2cnn(C3CCNCC3)c2)cnc1N)c1c(Cl)ccc(F)c1Cl` [Crizotinib] + C=CC(=O)Nc1cc(Nc2nccc(-c3cn(C)c4ccccc34)n2)c(OC)cc1N(C)CCN(C)C [osimertinib], the “area under confluence curve” value in the assay with H1975 (test compound dose 1000 nM, dosing schedule: sequential, osimertinib-only DTP control AUC in same experiment: 22968, DMSO control AUC in same experiment: 15857) turned out to be 9770; with H1975 (test compound dose 1000 nM, dosing schedule: upfront, osimertinib-only DTP control AUC in same experiment: 27164, DMSO control AUC in same experiment: 15857), 9330; in the assay on HCC2279 (test compound dose 1000 nM, dosing schedule: sequential, osimertinib-only DTP control AUC in same experiment: 26096, DMSO control AUC in same experiment: 14404) it was 23100; in the assay on HCC2279 (test compound dose 1000 nM, dosing schedule: upfront, osimertinib-only DTP control AUC in same experiment: 33120, DMSO control AUC in same experiment: 14404), 32900; in the assay with HCC2935 (test compound dose 1000 nM, dosing schedule: sequential, osimertinib-only DTP control AUC in same experiment: 22314, DMSO control AUC in same experiment: 19215), 21400; in the assay with HCC2935 (test compound dose 1000 nM, dosing schedule: upfront, osimertinib-only DTP control AUC in same experiment: 29846, DMSO control AUC in same experiment: 19215), 33400. The “area under confluence curve” value with HCC4006 (test compound dose 1000 nM, dosing schedule: sequential, osimertinib-only DTP control AUC in same experiment: 12791, DMSO control AUC in same experiment: 18415) was 12500; with HCC4006 (test compound dose 1000 nM, dosing schedule: upfront, osimertinib-only DTP control AUC in same experiment: 17269, DMSO control AUC in same experiment: 18415), 13000; with HCC827 (test compound dose 1000 nM, dosing schedule: sequential, osimertinib-only DTP control AUC in same experiment: 15330, DMSO control AUC in same experiment: 21320), 10400; in the assay on HCC827 (test compound dose 1000 nM, dosing schedule: upfront, osimertinib-only DTP control AUC in same experiment: 20798, DMSO control AUC in same experiment: 21320), 15000; in the assay on II-18 (test compound dose 1000 nM, dosing schedule: sequential, osimertinib-only DTP control AUC in same experiment: 8624, DMSO control AUC in same experiment: 11834) it was 1450; with II-18 (test compound dose 1000 nM, dosing schedule: upfront, osimertinib-only DTP control AUC in same experiment: 10856, DMSO control AUC in same experiment: 11834), 10800.
For the compound `Cn1cc(CNCC2CCN(c3ncc(C(=O)NO)cn3)CC2)c2ccccc21` [Quisinostat] + C=CC(=O)Nc1cc(Nc2nccc(-c3cn(C)c4ccccc34)n2)c(OC)cc1N(C)CCN(C)C [osimertinib], the “area under confluence curve” value was found to be 1750 in the assay on H1975 (test compound dose 10 nM, dosing schedule: sequential, osimertinib-only DTP control AUC in same experiment: 15943, DMSO control AUC in same experiment: 20657); 5730 with H1975 (test compound dose 10 nM, dosing schedule: upfront, osimertinib-only DTP control AUC in same experiment: 27804, DMSO control AUC in same experiment: 20657); 6370 in the assay with HCC2279 (test compound dose 10 nM, dosing schedule: sequential, osimertinib-only DTP control AUC in same experiment: 20224, DMSO control AUC in same experiment: 29252); 12400 with HCC2279 (test compound dose 10 nM, dosing schedule: upfront, osimertinib-only DTP control AUC in same experiment: 43517, DMSO control AUC in same experiment: 29252); 6600 with HCC2935 (test compound dose 10 nM, dosing schedule: sequential, osimertinib-only DTP control AUC in same experiment: 6271, DMSO control AUC in same experiment: 13875); 6240 in the assay on HCC2935 (test compound dose 10 nM, dosing schedule: upfront, osimertinib-only DTP control AUC in same experiment: 10360, DMSO control AUC in same experiment: 13875). The “area under confluence curve” value with HCC4006 (test compound dose 10 nM, dosing schedule: sequential, osimertinib-only DTP control AUC in same experiment: 21234, DMSO control AUC in same experiment: 16638) is 5480; with HCC4006 (test compound dose 10 nM, dosing schedule: upfront, osimertinib-only DTP control AUC in same experiment: 19238, DMSO control AUC in same experiment: 16638), 4030; in the assay on HCC827 (test compound dose 10 nM, dosing schedule: sequential, osimertinib-only DTP control AUC in same experiment: 8266, DMSO control AUC in same experiment: 27404), 2780; in the assay with HCC827 (test compound dose 10 nM, dosing schedule: upfront, osimertinib-only DTP control AUC in same experiment: 13929, DMSO control AUC in same experiment: 27404), 4260; in the assay with II-18 (test compound dose 10 nM, dosing schedule: sequential, osimertinib-only DTP control AUC in same experiment: 21122, DMSO control AUC in same experiment: 7080) it was 426; in the assay with II-18 (test compound dose 10 nM, dosing schedule: upfront, osimertinib-only DTP control AUC in same experiment: 22894, DMSO control AUC in same experiment: 7080), 19200. Also, the “area under confluence curve” value in the assay on PC9 (test compound dose 10 nM, dosing schedule: sequential, osimertinib-only DTP control AUC in same experiment: 10175, DMSO control AUC in same experiment: 27958) came to 2060; in the assay with PC9 (test compound dose 10 nM, dosing schedule: sequential, osimertinib-only DTP control AUC in same experiment: 13992, DMSO control AUC in same experiment: 30002) it was 4770; with PC9 (test compound dose 10 nM, dosing schedule: sequential, osimertinib-only DTP control AUC in same experiment: 14708, DMSO control AUC in same experiment: 21341) it was 2700; in the assay on PC9 (test compound dose 10 nM, dosing schedule: upfront, osimertinib-only DTP control AUC in same experiment: 16134, DMSO control AUC in same experiment: 27958) it was 1380; in the assay with PC9 (test compound dose 10 nM, dosing schedule: upfront, osimertinib-only DTP control AUC in same experiment: 21313, DMSO control AUC in same experiment: 21341) it was 6010; with PC9 (test compound dose 10 nM, dosing schedule: upfront, osimertinib-only DTP control AUC in same experiment: 22377, DMSO control AUC in same experiment: 30002) it was 4720.
